Test results reported in PubChem BioAssay (NCATS).
Results filed as inconclusive are left out. The source made the active and inactive calls. Calls follow the shape of the dose curve; as a rule, active = well fitted cell-killing curve with a large enough effect; inconclusive = small, poorly fitted or top-dose-only effect; inactive = flat fitted curve, though single readings scatter.

test: qHTS of pediatric cancer cell lines to identify multiple opportunities for drug repurposing: Primary screen for RD cells (AID 1347104); conditions: RD rhabdomyosarcoma viability, CellTiter-Glo luminescence, 48 h; series mostly up to 46 µM; activity change, negative = cytotoxic: at the top concentration; also: nearly all actives have a fitted effect of over 55% in size
Text: Drug repurposing or repositioning has been offered as a strategy for drug development in oncology programs. This approach has special potential for childhood cancers and other rare or orphan diseases, where the expected return on new drug development has been a disincentive to pharmaceuticals. […] In this project we exploit the poly-pharmacology of drugs to discover new indications via phenotypic screening of a panel of 19 well-characterized cell lines derived from solid tumors seen in children and adolescents. The goal is to identify approved drugs with previously unrecognized anticancer properties that has the potential to reveal new mechanisms and biological processes involved in carcinogenesis or drug resistance. We employed a titration-based paradigm (quantitative high-throughput screening or qHTS), where all compounds were tested at multiple concentrations for their effect on cell viability. Concentration-response curves (CRCs) were derived directly from the primary screen, and both potency and efficacy values were used to identify compounds with robust bioactivity profiles. We screened the NIH Chemical Genomics Center (NCGC) Pharmaceutical Collection (NPC) and Mechanism Interrogation Plate (MIPE) small molecule collections of approved and investigational compounds against these cell lines; and measured metabolically active cells after 48 hours of compound treatment as a proxy for cell viability. […] Assay Submitter: Nathalia J. Martinez, National Center for Advancing Translational Sciences, National Institutes of Health, Rockville, MD, USA; email: natalia.martinez@nih.gov Shen, M et al. Quantitative high-throughput phenotypic screening of pediatric cancer cell lines identifies multiple opportunities for drug repurposing. Oncotarget 2017 Dec 19;9(4):4758-4772. PMID 29435139.
The cells were obtained from University of North Carolina (UNC), Pediatric Preclinical Testing Program (PPT), and Coriell Institute (CI). qHTS cell viability assay: Cells were assayed in growth media at a density of 500-1,000 cells/well. Five microliters of cells were dispensed into 1,536-well, white, solid-bottom, TC-treated plates (Greiner Bio One) using a multidrop dispenser and incubated at 37 degrees C, 5% CO2, under a humidified atmosphere for 5 hours. Twenty-three nanoliters of compounds and controls (neutral control DMSO or positive control bortezomib at final concentration of 2.3 µM) were subsequently transferred by Kalypsys pintool. For primary screens, the MIPE collection was tested at 11-point dilutions (final concentrations range from 0.78 nM to 46 µM) and the NPC collection at 8-point dilutions (final concentrations range from 0.59 nM to 46 µM). Compounds tested in follow-up screens were assayed at 11-point dilutions. Cells were incubated for 48 hours, followed by addition of 3 µL of CellTiter-Glo (Promega). After a 15 min incubation at room temperature, samples were analyzed for luminescence intensity using a ViewLux High-throughput CCD imager equipped with clear filters.
Potency is read from the fitted curve at half-maximal effect.

| SMILES | Potency | activity change, negative = cytotoxic |
| --- | --- | --- |
| CCN(CC)Cc1ccc2cc(COC(=O)Nc3ccc(C(=O)NO)cc3)ccc2c1 | 2.35 µM (active) | – |
| OC[C@H]1OC(O)C[C@@H](O)[C@H]1O (stereo not given in full) | – | -5.77% (inactive) |
| CC(C)[C@H](CO)Nc1nc(Nc2cccc(Cl)c2)c2ncn(C(C)C)c2n1 | 18.7 µM (active) | – |
| CN(CC(=O)N(Cc1ccc(C2CCCCC2)cc1)c1ccc(C(=O)O)c(O)c1)S(=O)(=O)c1c(F)c(F)c(F)c(F)c1F | 37.2 µM (active) | – |
| C[C@H](O)[C@@H]1C(=O)N2C(C(=O)O)=C(S[C@@H]3CN[C@H](CNS(N)(=O)=O)C3)[C@@H](C)[C@@H]12 | – | -0.684% (inactive) |
| CC(C)(O)[C@H]1CC[C@@](C)([C@H]2[C@@H](O)C[C@@]3(C)[C@@H]4C[C@H](O[C@@H]5O[C@H](CO)[C@@H](O)[C@H](O)[C@@H]5O)[C@H]5C(C)(C)[C@@H](O[C@@H]6OC[C@@H](O)[C@H](O)[C@@H]6O)CC[C@@]56C[C@@]46CC[C@]23C)O1 | – | 5.62% (inactive) |
| CN(C)CC(=O)N1CCC(c2ccc(NC(=O)c3ncc(C#N)[nH]3)c(C3=CCCCC3)c2)CC1 | 18.7 µM (active) | – |
| CC(=O)OCC(=O)[C@@]12N=C(C)O[C@H]1C[C@H]1[C@@H]3CCC4=CC(=O)C=C[C@]4(C)[C@@H]3[C@@H](O)C[C@@]12C | – | 9.14% (inactive) |
| c1cncc(CN2CCC(n3ncc4c(N5CCOCC5)nc(-c5ccc6[nH]ccc6c5)nc43)CC2)c1 | 6.62 µM (active) | – |
| Cc1ccc2nc(NCCN)c3ncc(C)n3c2c1 | 13.2 µM (active) | – |
| O=[N+]([O-])c1cn2c(n1)OC[C@@H](OCc1ccc(OC(F)(F)F)cc1)C2 | – | -14.5% (inactive) |
| NC[C@H]1O[C@H](O[C@H]2[C@@H](O)[C@@H](O[C@H]3O[C@H](CO)[C@@H](O)[C@H](N)[C@@H]3O)[C@H](N)C[C@@H]2N)[C@H](N)C[C@H]1O | – | 4.03% (inactive) |
| COC[C@H](NC(=O)c1cnc(C)s1)C(=O)N[C@@H](COC)C(=O)N[C@@H](Cc1ccccc1)C(=O)[C@@]1(C)CO1 | 0.166 µM (active) | – |
| C[C@H]1O[C@H](O[C@H]2[C@H](O)[C@@H](O)[C@@H](O[C@H]3[C@H](O)[C@@H](O)C(O)O[C@H]3CO)O[C@H]2CO)[C@H](O)[C@@H](O)[C@H]1N[C@H]1C=C(CO)[C@@H](O)[C@H](O)[C@@H]1O (stereo not given in full) | – | 0.8% (inactive) |
| c1cc(N[C@@H]2CCNC2)nc(-c2cnc3ccc(-c4cn[nH]c4)cn23)c1 | 16.6 µM (active) | – |
| CC[C@H]1OC(=O)[C@H](C)[C@@H](O[C@H]2C[C@@](C)(OC)[C@@H](O)[C@H](C)O2)[C@H](C)[C@@H](O[C@@H]2O[C@H](C)C[C@H](N(C)C)[C@@H]2O)[C@](C)(OC)C[C@@H](C)C(=O)[C@H](C)[C@@H](O)[C@]1(C)O | – | -13% (inactive) |
| CCCCCCCCCCCCc1ccc(S(=O)(=O)Nc2nncs2)cc1 | – | 4.03% (inactive) |
| CCC[C@H]1C[C@H](C(=O)N[C@@H]([C@@H]2O[C@@H](SC)[C@@H](O)[C@@H](O)[C@@H]2O)[C@H](C)Cl)N(C)C1 | – | 11.2% (inactive) |
| C=C(C)[C@@H]1CC[C@]2(C(=O)O)CC[C@]3(C)[C@H](CC[C@@H]4[C@@]5(C)CC[C@H](O)C(C)(C)[C@@H]5CC[C@]43C)[C@@H]12 | – | -5.5% (inactive) |
| C=CC1=C(C(=O)O)N2C(=O)[C@@H](NC(=O)C(=NO)c3csc(N)n3)[C@H]2SC1 | – | 7.14% (inactive) |

| SMILES | Potency | activity change, negative = cytotoxic |
| --- | --- | --- |
| C[C@@H]1CC[C@@]2(OC1)OC1CC3C4CC=C5CC(O)CCC5(C)C4CCC3(C)C1[C@@H]2C (stereo not given in full) | – | 16% (inactive) |
| COc1cc2ncnc(Nc3cccc(Br)c3)c2cc1OC | 0.935 µM (active) | – |
| Cn1cc(CNCC2CCN(c3ncc(C(=O)NO)cn3)CC2)c2ccccc21 | 0.187 µM (active) | – |
| Cc1ccc([N+](=O)[O-])cc1S(=O)(=O)N(C)N=Cc1cnc2ccc(Br)cn12 | 0.0743 µM (active) | – |
| O=C(O)CCCCCC(=O)NN=C1CCCC1 | – | -17.9% (inactive) |
| CCN(CC)CCCCNc1ncc2c(n1)N(C)C(=O)N(c1c(Cl)c(OC)cc(OC)c1Cl)C2 | 18.7 µM (active) | – |
| C[C@@H](Cc1cc2c(c(C(N)=O)c1)N(CCCO)CC2)NCCOc1ccccc1OCC(F)(F)F | – | -18.3% (inactive) |
| Nc1ccn(C2CO[C@H](CO)O2)c(=O)n1 (stereo not given in full) | – | -3.87% (inactive) |
| C[C@@]12C[C@@]3(O)O[C@@H](O1)[C@]1(COC(=O)c4ccccc4)[C@@H]3C[C@@]12O[C@@H]1O[C@H](CO)[C@@H](O)[C@H](O)[C@@H]1O | – | -3.22% (inactive) |
| Cn1cc(-c2cnn3c(N)c(Br)c([C@H]4CCCNC4)nc23)cn1 | 1.05 µM (active) | – |
| C#Cc1cccc(Nc2ncnc3cc(OCCOC)c(OCCO)cc23)c1 | 1.66 µM (active) | – |
| CCc1c(O)cc(O)c(C(=O)c2ccc(OCCN3CCOCC3)c(OC)c2)c1CC(=O)N(CCOC)CCOC | 0.526 µM (active) | – |
| FC(F)c1nc2ccccc2n1-c1nc(N2CCOCC2)nc(N2CCOCC2)n1 | 0.418 µM (active) | – |
| CCN1CCN(C(=O)N[C@H](C(=O)N[C@@H]2C(=O)N3C(C(=O)O)=C(CSc4nnnn4C)CS[C@@H]23)c2ccc(O)cc2)C(=O)C1=O | – | 6.64% [at 9.22 µM] (inactive) |
| O=C(O)C=Cc1ccc(Cn2ccnc2)cc1 | – | 2.33% (inactive) |
| COc1ccc(CCC(=O)c2c(O)cc(O[C@@H]3O[C@H](CO)[C@@H](O)[C@H](O)[C@@H]3O[C@@H]3O[C@@H](C)[C@H](O)[C@@H](O)[C@@H]3O)cc2O)cc1O | 13.2 µM (active) | – |
| COc1cc(C)c(C=CC(C)=CC=CC(C)=CC(=O)O)c(C)c1C | – | -1.94% (inactive) |
| CCCCCN=C(N)NN=Cc1c[nH]c2ccc(OC)cc12 | 18.7 µM (active) | – |
| CCNC(=O)c1cc2c(-c3cc(OCCN4CCCC4)c(Cl)cc3Cl)nc(N)nc2s1 | 1.48 µM (active) | – |
| NC(=O)c1ncn([C@@H]2O[C@H](CO)[C@@H](O)[C@@H]2O)c1N | – | -9.67% (inactive) |
